# Rows were chosen to be rich in hits. Some 2.4% of all compounds tested hit in one or more screens of this group.
# D2 ag-1 – agonists of human D2 dopamine receptor (beta-arrestin). AID 624465. actives 0.084% (n = 360,000). DiscoveRx PathHunter D2 beta-arrestin, luminescence, 90 min; 100% = 57 uM dopamine signal. activation, % (test concentration not listed); in the data active = activation above about 40%; inconclusive = between about 15% and that limit
# Target sequence (P14416 whole entry, looked up): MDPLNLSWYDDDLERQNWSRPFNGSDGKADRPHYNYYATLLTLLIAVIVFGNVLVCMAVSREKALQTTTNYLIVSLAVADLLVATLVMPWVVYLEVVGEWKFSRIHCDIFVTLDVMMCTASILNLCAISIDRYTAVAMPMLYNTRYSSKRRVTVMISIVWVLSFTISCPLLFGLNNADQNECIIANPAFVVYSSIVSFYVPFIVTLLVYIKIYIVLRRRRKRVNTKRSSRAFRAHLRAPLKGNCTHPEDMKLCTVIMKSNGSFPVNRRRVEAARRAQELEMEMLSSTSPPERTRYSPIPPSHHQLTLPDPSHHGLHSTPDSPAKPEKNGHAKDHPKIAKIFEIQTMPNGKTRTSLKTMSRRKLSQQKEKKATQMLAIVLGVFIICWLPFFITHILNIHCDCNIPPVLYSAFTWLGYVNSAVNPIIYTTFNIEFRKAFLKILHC
#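 Agonist mode: compounds alone added to overnight-plated D2 PathHunter cells for 90 min at 37 C, with 57 uM final dopamine (EC100) defining full response. Beta-arrestin recruitment detected by chemiluminescent reagent, read after 1 h at ambient temperature.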
# D2 PAM-1 – human D2 receptor positive allosteric modulation | P14416 | DiscoveRx D2 beta-arrestin cells, luminescence, 90 min; 100% = 57 uM dopamine signal | potentiation, % (concentration not given with the values) | actives 0.23% (n = 360,000) | AID 624464; in the data active = potentiation above about 50%; inconclusive = mostly about 30% to 49%
#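 PathHunter beta-arrestin assay in DiscoveRx D2 cells. Compounds were added with an EC20 of dopamine (50 nM final) for 90 min at 37 deg C. Luminescence was read 1 h after detection reagent, with 57 uM dopamine as the EC100 control.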
# D2 antagonist – antagonists of human D2 dopamine receptor; actives 2% (n = 340,000); P14416; HEK293 TREx D2 cells, calcium flux, dopamine EC80; inhibition, % at 10 µM; in the data active = inhibition above about 30%; inactive = below that, where a call was filed; also: 0% is about no effect
#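 In this primary screen, negative modulation is detected by tracking calcium flux after an EC80 dopamine challenge in inducible HEK293 T-REx D2 cells preexposed to test compound for 180 s.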
# D2 ag-2 – agonists of human D2 dopamine receptor; P14416; HEK293 T-REx D2 cells, calcium flux agonist mode; activation, % at 2 µM; actives 0.53% (n = 340,000);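 active = activation over 3 SD above normal in the single-dose calcium agonist read, cut at about 30% in these data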; also: 0% is about no effect
#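 HEK293 Trex D2 cells, tetracycline-induced, o/n 30 C 5% CO2; no-wash Ca dye, RT 30–90 min; 10-cycle baseline, 23 nl cpd added, kinetic Ca read 180 s; agonist hits = positive Ca response.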
# D2 PAM-2 – positively modulates the human D2 dopamine receptor allosterically. actives 0.34% (n = 340,000). AID 485347. P14416. HEK293 T-REx D2, calcium flux, EC20 dopamine potentiation. potentiation, % at 10 µM;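 active = potentiation over 3 SD above the plate norm, cut at about 30% in these data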; also: 0% is about no effect
#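 Tetracycline-induced HEK293 T-REx cells force-coupled to calcium signalling expressed D2; compounds were pin-added after a 10 s baseline, read kinetically 180 s, then an EC20 dopamine challenge followed with a further 180 s calcium read.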
# D3 arrestin ag – D3 receptor agonism confirmed, beta-arrestin readout; actives 4% (n = 2,300); DiscoveRx D3 beta-arrestin cells, luminescence, 90 min; Potency, µM (series often up to 76.9 µM), for the others: at the top dose activation, actives largely listed as activators; shares compounds with D2 ag-2;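 also: potency is read from the fitted curve at half-maximal effect; 100% = dopamine control response; nearly all actives have a fitted effect of over 70% in size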
# D2 ag-3 – D2 receptor agonism, beta-arrestin counterscreen; shares compounds with D2 ag-2; DiscoveRx PathHunter D2 beta-arrestin, luminescence, 90 min; response scale: percent relative to full dopamine signal; Potency, µM (doses to about 76.9 µM), for the others: top-dose activation, hits mostly activators; actives 5.9% (n = 2,300); AID 720507; also: potency is read from the fitted curve at half-maximal effect; % of control where 0% means no effect; nearly all actives have a fitted effect of over 70% in size
# Active calls of the source: *; ? = inconclusive; nt = no result given. Unless noted, calls follow the shape of the dose curve; as a rule, active = well fitted activation curve with a large enough effect; inconclusive = small, poorly fitted or top-dose-only effect; inactive = flat fitted curve, though single readings scatter.
SMILES,D2 ag-1,D2 PAM-1,D2 antagonist,D2 ag-2,D2 PAM-2,D3 arrestin ag,D2 ag-3
COc1cccc(-n2c(SCC(=O)Nc3cc(C)ccc3C)nc3c(oc4ccccc43)c2=O)c1,nt,nt,nt,0.3,-1.0,nt,nt
Cc1ccc(NC(=O)CSCc2c(C)noc2C)cc1C,-4.8,7.6,0.9,-0.5,-7.9,nt,nt
COc1cc(/C=N/NC(=O)CCN2CCN(c3ccccc3)CC2)cc(OC)c1OC,0.6,-16.8,29.8,18.9,-9.6,-3.5%,6.3%
CSCCC(NC(=O)c1ccccc1)C(=O)NC1CC1 (stereo not given),-2.9,-16.0,11.4,-0.5,-0.8,nt,nt
COCCNc1nc(-c2ccccc2)nc2ccccc12,7.5,-2.2,-5.5,1.2,8.4,nt,nt
Fc1ccccc1N1CCN(Cc2cnc(Cl)s2)CC1,52.4*,?,nt,nt,nt,?,3.16µM*
COc1ccccc1NS(=O)(=O)c1cc([N+](=O)[O-])ccc1N/N=C/c1c(C)[nH]c2ccccc12,-16.1,-16.5,-25.6,19.3,15.3,-42.7%,-14.2%
C/C(Nc1ccc(Cl)cc1)=C1/CCOC1=O,1.3,-1.2,nt,nt,nt,nt,nt
Cc1cc(=O)oc2cc(OCCSCCN3CCCC3)ccc12,-6.1,-10.2,3.3,-1.2,-10.6,nt,nt
C=CCNC(=O)CN1CCC(c2nc3cc(C)c(C)cc3[nH]2)CC1,0.3,1.5,22.1,-0.4,-9.4,nt,nt
CCN1C=CC2=C(C#N)C(N)C(C#N)(C#N)C(c3ccccc3C(F)(F)F)C2C1 (stereo not given),-8.4,-13.4,13.9,3.0,14.3,-1.5%,-2.7%
O=C(c1ccccc1)[C@@H]1[C@@H](C(=O)c2ccc(F)cc2)[C@@]2(C(=O)Nc3ccccc32)[C@H]2c3ccccc3C=CN12,-4.1,1.2,-5.0,56.7*,-20.4,-4.3%,-0.4%
COc1ccc(OC)c(C2C(C(=O)Nc3ccccc3OC)=C(C)Nc3c(C(=O)Nc4ccc(F)cc4)cnn32)c1 (stereo not given),nt,nt,nt,13.0,3.3,nt,nt
Cc1nc2c([nH]1)C1(CCN(Cc3ccccc3)CC1)C(C#N)=C(N)O2,?,7.8,60.0*,71.4*,-36.0,7.9%,10.5%
Cc1ccn2c(Nc3ccc4c(c3)OCO4)c(-c3ccco3)nc2c1,nt,nt,nt,-0.8,-11.4,nt,nt
CC1=C(C(=O)Nc2ccccc2)C(c2ccc(Br)cc2)n2nc(CCCO)nc2N1 (stereo not given),nt,nt,nt,0.3,1.1,nt,nt
CC(C)c1nnc(N2C(=O)c3oc4ccccc4c(=O)c3C2c2ccccc2F)s1 (stereo not given),nt,nt,nt,0.1,9.6,nt,nt
Cc1ccccc1CCNC(=O)c1ccc2c(c1)c(C)c(C)n2Cc1ccccc1,nt,nt,nt,0.5,2.3,nt,nt
COc1cccc(CN2CCN(C3CCN(c4ccccc4C)CC3)CC2CCO)c1 (stereo not given),-7.6,-8.0,27.1,59.8*,-26.5,-12.1%,2.8%
Fc1ccc(Nc2c(-c3c[nH]c4ccccc34)nc3ccccn23)cc1,nt,nt,nt,-0.1,-3.0,nt,nt
COc1ccc(CCNC(=O)Cn2c(=O)nc(-c3ccccc3F)c3cc(Cl)ccc32)cc1OC,nt,nt,nt,nt,5.4,nt,nt
O=C(NCCCN1CCN(c2ccccc2F)CC1)C1CC(=O)N(C2CCCC2)C1 (stereo not given),6.5,-2.3,84.1*,77.6*,-17.7,?,?
C=CCN(CC=C)CCOc1ccccc1,-1.5,-22.8,-12.1,53.1*,-23.7,2.7%,7.7%
Cc1cccc(NC(=O)Nc2nnc(N3CCCC3)s2)c1,nt,nt,nt,4.9,0.4,nt,nt
